According to PubChem BioAssay (NCATS):
Several values for one entry are separate records, joined by “and”; a condition that tells them apart may be missing. Equal values may be shown once. Records with an inconclusive call do not appear. Activity calls are given as the source filed them. Unless noted, calls follow the shape of the dose curve; as a rule, active = well fitted curve in the direction sought with a large enough effect; inconclusive = small, poorly fitted or top-dose-only effect, or another doubt; inactive = no such curve, though single readings can be large; an effect the other way counts as inactive or inconclusive.

Legend:
[1] = biological target: Protein phosphatase 1D (Homo sapiens) (UniProt O15297); test: RapidFire Mass Spectrometry qHTS Assay for Modulators of WT P53-Induced Phosphatase 1 (WIP1) (AID 1347424);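 also: amount of dephosphorylated VEPPL-S-QETFS peptide product formed by WIP1; series mostly up to about 63 µM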
Sequence of Protein phosphatase 1D (Homo sapiens) (O15297 whole entry, looked up): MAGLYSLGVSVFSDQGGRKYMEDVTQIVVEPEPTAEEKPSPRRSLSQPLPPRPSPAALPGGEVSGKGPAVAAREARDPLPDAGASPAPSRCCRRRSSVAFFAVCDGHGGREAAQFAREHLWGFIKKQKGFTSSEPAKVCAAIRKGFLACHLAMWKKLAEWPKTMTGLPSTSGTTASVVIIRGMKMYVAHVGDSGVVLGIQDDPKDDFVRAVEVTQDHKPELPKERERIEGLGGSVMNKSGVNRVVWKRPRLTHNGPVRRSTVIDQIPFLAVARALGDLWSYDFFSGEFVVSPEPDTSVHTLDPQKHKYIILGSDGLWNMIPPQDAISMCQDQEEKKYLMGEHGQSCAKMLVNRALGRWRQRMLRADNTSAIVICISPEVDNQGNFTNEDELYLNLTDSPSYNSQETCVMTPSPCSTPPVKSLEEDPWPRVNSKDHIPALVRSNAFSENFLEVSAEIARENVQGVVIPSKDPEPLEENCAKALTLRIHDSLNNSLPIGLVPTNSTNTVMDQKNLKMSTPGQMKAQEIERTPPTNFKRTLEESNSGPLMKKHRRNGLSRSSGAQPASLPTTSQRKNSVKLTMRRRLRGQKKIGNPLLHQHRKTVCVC
Summary of the method: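 WIP1 (10 nM final) was preincubated 1 h at room temperature with compounds in Tris-HCl pH 7.5, 30 mM MgCl2, TCEP, EGTA, BSA; 2 uM VEPPL-pS-QETFS phosphopeptide was added for 5 min, quenched with formic acid, and dephosphorylated product quantified by RapidFire MS.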

[2] = biological target: Protein phosphatase 1D (Homo sapiens) (UniProt O15297); test: Rhodamine-PBP qHTS Assay for Modulators of WT P53-Induced Phosphatase 1 (WIP1) (AID 1347425)
Summary of the method: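 Read-out: Rhodamine-PBP fluorescence (ex 525/em 598 nm) for released Pi, read each minute for 11 min after adding 10 uM VEPPL-pS-QETFS; signal taken as f1 minus pre-substrate f0. Enzyme 5 nM WIP1 with 1 hr room-temperature compound preincubation.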

[3] = Primary qHTS for inhibitors of La Crosse Virus (LACV) - induced cell death in SH-SY5Y cells (AID 1508616);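 also: top concentration of the series differs between compounds; higher means more rescue of cells from virus-induced death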
Summary of the method: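 Protection against LACV-induced cell death is scored in SH-SY5Y cells exposed to compounds and virus (0.01 MOI) for 6 days. Data normalized to virus-infected DMSO wells and virus-free DMSO wells.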

[4] = biological target: Calcium and integrin-binding protein 1 (Homo sapiens) (UniProt Q99828); test: Primary qHTS for Identification of Calcium Integrin Binding Protein 1 (CIB1) Competitor (AID 1508620);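 also: GST tagged CIB1 binding a fluorescein labelled alphaIIb integrin peptide tracer; top concentration of the series differs between compounds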
Sequence of Calcium and integrin-binding protein 1 (Homo sapiens) (Q99828 whole entry, looked up): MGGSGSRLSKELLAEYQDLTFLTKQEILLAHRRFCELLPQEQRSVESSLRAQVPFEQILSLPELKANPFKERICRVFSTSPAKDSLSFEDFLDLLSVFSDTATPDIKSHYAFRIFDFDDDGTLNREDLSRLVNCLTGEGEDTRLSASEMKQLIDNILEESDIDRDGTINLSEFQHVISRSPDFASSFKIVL
Summary of the method: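 Fluorescence polarization competition: CIB1-GST (1 uM final) preincubated with compound 15 min at room temperature, then FITC-labeled alphaIIb peptide (100 nM final) added for another 15 min. Polarization read at Ex 480/Em 540.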

[5] = Primary qHTS for small molecule stabilizers of the endoplasmic reticulum resident proteome: Secreted ER Calcium Modulated Protein (SERCaMP) assay (AID 1508630)
Summary of the method: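 GLuc-SERCaMP-expressing SH-SY5Y cells, pretreated 16 h with compound, are challenged with thapsigargin to empty ER calcium stores; after 4 h, coelenterazine is added directly to the medium and luminescence is imaged.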

[6] = A High-Content qHTS Against Drug Library for the Identification of Small Molecules that Inhibit DYT1 Early Onset Primary Dystonia-Associated Cell Pathology (AID 1645839; calls by dose curve; also: series mostly up to about 46 µM)
Summary of the method: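 Readout: %pathology, the punctate EGFP-TorsinA distribution from imaging, as the primary channel and cell count as the toxicity counterscreen. HEK293 Flp-In cells expressing delE TorsinA were induced with tetracycline and treated with compound for 48 h.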

[7] = biological target: Cytochrome P450 2D6 (Homo sapiens) (UniProt P10635); test: Cytochrome P450 family 2 subfamily D member 6 (CYP2D6) small molecule antagonists: luciferase biochemical (cell-free) qHTS assay (AID 1645840; active = well fitted curve in the direction sought with a large enough effect in the repeat runs; an effect the other way counts as inactive or inconclusive; also: nearly all actives have a fitted effect of over 55% in size; also: potency is read from the fitted curve at half-maximal effect)
Sequence of Cytochrome P450 2D6 (Homo sapiens) (P10635 whole entry, looked up): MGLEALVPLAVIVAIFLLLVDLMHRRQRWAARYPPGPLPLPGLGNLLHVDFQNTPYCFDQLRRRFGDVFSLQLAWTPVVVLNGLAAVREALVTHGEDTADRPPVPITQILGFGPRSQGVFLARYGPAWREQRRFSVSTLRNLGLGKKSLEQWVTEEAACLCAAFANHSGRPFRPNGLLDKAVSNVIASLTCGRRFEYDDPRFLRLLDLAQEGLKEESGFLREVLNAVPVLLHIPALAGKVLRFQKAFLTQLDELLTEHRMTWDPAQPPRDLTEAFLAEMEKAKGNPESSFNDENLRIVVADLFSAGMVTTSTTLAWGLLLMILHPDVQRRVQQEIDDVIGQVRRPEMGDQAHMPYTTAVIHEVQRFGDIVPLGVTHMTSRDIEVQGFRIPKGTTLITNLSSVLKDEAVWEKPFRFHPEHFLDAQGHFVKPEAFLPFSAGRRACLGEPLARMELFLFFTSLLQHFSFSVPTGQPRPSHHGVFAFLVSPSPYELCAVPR
Summary of the method: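 P450-Glo luminescent screen: recombinant CYP2D6 enzyme–proluciferin substrate mix preincubated with compound 10 min at room temperature, then NADPH regeneration added for 1 h at room temperature. Detection reagent added for 20 min; luciferin light read as relative luminescence units.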

[8] = biological target: Cytochrome P450 2C9 (Homo sapiens) (UniProt P11712); test: Cytochrome P450 family 2 subfamily C member 9 (CYP2C9) small molecule antagonists: luciferase biochemical (cell-free) qHTS assay (AID 1645842; active = well fitted curve in the direction sought with a large enough effect in the repeat runs; an effect the other way counts as inactive or inconclusive; also: nearly all actives have a fitted effect of over 55% in size; also: potency is read from the fitted curve at half-maximal effect)
Sequence of Cytochrome P450 2C9 (Homo sapiens) (P11712 whole entry, looked up): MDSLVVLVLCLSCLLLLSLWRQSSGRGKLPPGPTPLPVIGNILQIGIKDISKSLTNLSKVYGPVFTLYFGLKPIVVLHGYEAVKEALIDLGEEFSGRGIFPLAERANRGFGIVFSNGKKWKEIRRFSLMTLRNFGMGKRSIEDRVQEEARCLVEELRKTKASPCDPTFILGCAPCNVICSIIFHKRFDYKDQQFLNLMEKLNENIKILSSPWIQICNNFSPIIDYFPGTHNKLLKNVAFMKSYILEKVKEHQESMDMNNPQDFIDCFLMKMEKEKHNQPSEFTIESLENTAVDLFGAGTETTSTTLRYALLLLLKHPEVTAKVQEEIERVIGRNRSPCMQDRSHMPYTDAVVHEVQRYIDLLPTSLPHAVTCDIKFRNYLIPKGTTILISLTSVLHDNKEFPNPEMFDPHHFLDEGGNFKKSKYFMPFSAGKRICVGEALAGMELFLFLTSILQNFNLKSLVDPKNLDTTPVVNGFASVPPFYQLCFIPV
Summary of the method: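 Luminescence, after 20 min with luciferin detection reagent, reflected CYP2C9 turnover during a 1 h NADPH-driven reaction at 37C. Enzyme-substrate mix contained 0.4% bovine serum albumin and was preincubated with compound 10 min at room temperature.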

[9] = Primary qHTS for inhibitors of nuclear receptor binding SET domain protein 2 (NSD2) in an isogenic RCH-ACV NSD2 p.E1099K mutant (9B) (AID 1645876); also: nearly all actives have a fitted effect of over 70% in size; also: potency is read from the fitted curve at half-maximal effect
[10] = Primary qHTS for inhibitors of nuclear receptor binding SET domain protein 2 (NSD2) in an RCH-ACV wild type WT cells (2C) (AID 1645877); also: nearly all actives have a fitted effect of over 70% in size; also: potency is read from the fitted curve at half-maximal effect
Papain (Carica papaya) = Papain (Carica papaya) (UniProt P00784); test: Primary qHTS assay for inhibitors of the protease papain (AID 1645873);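 also: papain turnover of Z-FR-AMC read as the AMC fluorescence gain over 10 min; series mostly up to about 50 µM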
Sequence of Papain (Carica papaya) (P00784 whole entry, looked up): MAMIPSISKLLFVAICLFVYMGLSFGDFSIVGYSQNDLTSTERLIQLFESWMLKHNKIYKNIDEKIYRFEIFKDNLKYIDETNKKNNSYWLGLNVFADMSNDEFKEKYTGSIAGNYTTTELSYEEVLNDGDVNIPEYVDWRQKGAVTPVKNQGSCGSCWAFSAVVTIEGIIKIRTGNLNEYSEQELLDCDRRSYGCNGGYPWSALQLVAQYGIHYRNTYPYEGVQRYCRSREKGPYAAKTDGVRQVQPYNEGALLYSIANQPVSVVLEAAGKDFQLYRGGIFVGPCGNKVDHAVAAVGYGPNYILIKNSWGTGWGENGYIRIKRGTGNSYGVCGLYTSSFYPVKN

[11] = Counterscreen qHTS for small molecule stabilizers of the endoplasmic reticulum resident proteome: GLuc-NoTag assay (AID 1508627);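 also: SH-SY5Y cells given compound then 100 nM thapsigargin to empty ER calcium; series mostly up to about 76 µM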
Summary of the method: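 SH-SY5Y cells stably expressing constitutively secreted GLuc (no SERCaMP tag) were pre-incubated 5 h, treated with compound for 19 h, then 100 nM thapsigargin for 4 h at 37C; medium GLuc read by coelenterazine luminescence.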

[12] = Confirmatory qHTS for small molecule stabilizers of the endoplasmic reticulum resident proteome: Secreted ER Calcium Modulated Protein (SERCaMP) assay (AID 1508628); also: series mostly up to about 76 µM; nearly all actives have a fitted effect of over 40% in size
Summary of the method: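 SH-SY5Y cells stably expressing GLuc-SERCaMP, treated 16 h with compound (primary 1.53, 7.67, 38.3 uM; confirmation 11 concentrations, up to 76.6 uM), then 100 nM thapsigargin for 4 h. Secreted Gaussia luciferase in medium read by coelenterazine luminescence.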

[13] = biological target: Calcium and integrin-binding protein 1 (Homo sapiens) (UniProt Q99828); test: Confirmatory qHTS for Identification of Calcium Integrin Binding Protein 1 (CIB1) Competitor (AID 1508617); also: nearly all actives have a fitted effect of over 65% in size
Summary of the method: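 Fluorescence polarization competition: CIB1-GST (1 uM final) in 5 mM HEPES pH 7.4, 125 mM NaCl, 5 mM CaCl2, 0.01% Tween20 preincubated 15 min RT with compound (up to 114 uM), then FITC-alphaIIb peptide (100 nM) added, 15 min RT.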

[14] = Validation qHTS assay for inhibitors of Activation Induced Cytidine Deaminase (AID): UDG Counterscreen signal (AID 1347427)
Summary of the method: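 Counterscreen read of UDG activity (2 U/mL, 4/3x) in the FRET deamination format with AID (1 uM, 4/3x), DJC20/DJC23 substrates (250 nM, 4x), 4 h at room temperature. NaOH stop, fluorescence at 560 ex/665 em.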

[15] = biological target: Single-stranded DNA cytosine deaminase (Homo sapiens) (UniProt Q9GZX7); test: Validation qHTS assay for inhibitors of Activation Induced Cytidine Deaminase (AID): AID signal (AID 1347429)
Sequence of Single-stranded DNA cytosine deaminase (Homo sapiens) (Q9GZX7 whole entry, looked up): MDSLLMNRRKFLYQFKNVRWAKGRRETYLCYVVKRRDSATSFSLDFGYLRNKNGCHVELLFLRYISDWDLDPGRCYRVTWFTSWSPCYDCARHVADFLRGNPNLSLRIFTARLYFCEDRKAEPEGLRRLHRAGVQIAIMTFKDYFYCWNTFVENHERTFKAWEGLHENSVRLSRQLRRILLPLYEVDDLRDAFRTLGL
Summary of the method: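 Fluorescence at 540 nm excitation and 590 nm emission reports ssDNA cytosine deamination by AID, with UDG in the same well. Compound-treated reactions ran 4 hr at room temperature with DJC20/DJC23 substrate, followed by 30 min NaOH treatment.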

[16] = biological target: Calcium and integrin-binding protein 1 (Homo sapiens) (UniProt Q99828); test: Validation qHTS for Identification of Calcium Integrin Binding protein 1 (CIB1) Competitor (AID 1508618)
Summary of the method: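 CIB1-GST (1 uM final) in 5 mM HEPES pH 7.4, 125 mM NaCl, 5 mM CaCl2, 0.01% Tween20 was preincubated 15 min at room temperature with compound (up to 114 uM), then FITC-alphaIIb peptide (100 nM) added for 15 min; fluorescence polarization read.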

[17] = biological target: Cytochrome P450 3A4 (Homo sapiens) (UniProt P08684); test: Cytochrome P450 family 3 subfamily A member 4 (CYP3A4) small molecule antagonists: luciferase qHTS assay (AID 1645841; active = well fitted curve in the direction sought with a large enough effect in the repeat runs; an effect the other way counts as inactive or inconclusive; also: nearly all actives have a fitted effect of over 45% in size)
Sequence of Cytochrome P450 3A4 (Homo sapiens) (P08684 whole entry, looked up): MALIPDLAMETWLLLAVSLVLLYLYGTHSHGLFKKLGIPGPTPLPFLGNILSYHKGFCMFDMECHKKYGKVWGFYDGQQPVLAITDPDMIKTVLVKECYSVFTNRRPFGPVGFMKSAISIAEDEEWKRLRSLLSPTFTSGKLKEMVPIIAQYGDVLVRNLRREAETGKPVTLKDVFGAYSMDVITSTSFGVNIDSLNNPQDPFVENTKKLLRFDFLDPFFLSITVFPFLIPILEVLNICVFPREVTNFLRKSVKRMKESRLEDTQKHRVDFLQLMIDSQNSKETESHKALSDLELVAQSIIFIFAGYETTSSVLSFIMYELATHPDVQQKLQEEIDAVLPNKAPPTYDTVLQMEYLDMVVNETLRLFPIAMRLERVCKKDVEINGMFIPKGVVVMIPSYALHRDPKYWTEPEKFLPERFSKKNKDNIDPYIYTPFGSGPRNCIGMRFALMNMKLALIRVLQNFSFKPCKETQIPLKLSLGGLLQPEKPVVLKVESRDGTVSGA
Summary of the method: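 P450-Glo CYP3A4 enzyme with proluciferin substrate was preincubated with DMSO-dissolved compounds for 10 min at room temperature. NADPH regeneration solution started a 1 h reaction. Detection reagent stopped it, and luminescence was read after 20 min.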

[18] = biological target: N-terminal Xaa-Pro-Lys N-methyltransferase 1 (Homo sapiens) (UniProt Q9BV86); test: Confirmatory qHTS for Inhibitors of N-terminal methyltransferase 1 (NTMT1): MTaseGlo Assay (AID 1645874); conditions: NTMT1 enzyme, MTase-Glo SAH luminescence; also: potency is read from the fitted curve at half-maximal effect; nearly all actives have a fitted effect of over 65% in size
Sequence of N-terminal Xaa-Pro-Lys N-methyltransferase 1 (Homo sapiens) (Q9BV86 whole entry, looked up): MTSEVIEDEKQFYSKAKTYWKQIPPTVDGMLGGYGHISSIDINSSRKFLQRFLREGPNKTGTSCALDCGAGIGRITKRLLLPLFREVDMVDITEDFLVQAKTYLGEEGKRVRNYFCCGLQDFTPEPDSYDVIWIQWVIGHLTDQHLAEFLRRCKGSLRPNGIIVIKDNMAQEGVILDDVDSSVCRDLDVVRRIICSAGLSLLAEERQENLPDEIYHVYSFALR
Summary of the method: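 Luminescent MTase-Glo read-out of SAH. 125 nM NTMT1, 100 uM SAM, 1 uM SPKRIA substrate, 30 min RT reaction after 15 min compound preincubation. Normalized to no-enzyme and DMSO controls; Hill fit.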

Measured: Potency

CCn1cc(C(=O)O)c(=O)c2cnc(N3CCNCC3)nc21
inactive: [1] | [2] | [3] | [4] | [5] | [6] | [7] | [8] | [9] | [10]

CCOC(=O)c1ccc(O)cc1
inactive: [1] | [2] | [3] | [4] | [5] | [6] | [9] | [10]

NC(=O)N/N=C/c1ccc([N+](=O)[O-])o1
active: [7] 13400 nM | [10] 24.3 µM
inactive: [1] | [2] | [3] | [4] | [5] | [6] | [8]

O=C(O)c1ccccc1O
inactive: [1] | [2] | [3] | [4] | [5] | [6] | [9] | [10]

CC(=O)Nc1ccc(/C=N/NC(N)=S)cc1
active: [9] 21.1 µM | [10] 16.8 µM
inactive: [1] | [2] | [3] | [4] | [5] | [6] | [7]

CCCCc1ncc(/C=C(\Cc2cccs2)C(=O)O)n1Cc1ccc(C(=O)O)cc1
inactive: [1] | [2] | [3] | [4] | [6] | [7] | [8] | Papain (Carica papaya) | [9] | [10]

CCN(CC)CCNC(C(=O)OCCC(C)C)c1ccccc1 (stereo not given)
inactive: [1] | [2] | [3] | [4] | [5] | [6] | [8] | [9] | [10]
active: [7] 776 nM

NC(=O)NNc1ccccc1
inactive: [1] | [2] | [3] | [4] | [5] | [9] | [10]

Cc1ccc2nc(N)[nH]c(=O)c2c1Sc1ccncc1
inactive: [1] | [2] | [3] | [4] | [5] | [6]
active: [7] 7.76 µM and 10.7 µM | [9] 2.3 µM | [10] 2.05 µM

C[C@@H]1C[C@H]2[C@@H]3C[C@H](F)C4=CC(=O)C=C[C@]4(C)[C@@]3(F)[C@@H](O)C[C@]2(C)[C@@]1(O)C(=O)CO
inactive: [1] | [2] | [3] | [4] | [5] | [6]
active: [10] 2.7 nM and 5.2 nM

Cc1ncc([N+](=O)[O-])n1CC(O)CCl (stereo not given)
inactive: [1] | [2] | [3] | [4] | [5] | [6] | [9] | [10]

Nc1ccc(S(=O)(=O)NC(=O)c2ccccc2)cc1
inactive: [1] | [2] | [3] | [4] | [5] | [6] | [7] | [9] | [10]

CC[N+](CC)(CC)CCOc1ccc(/C=C/c2ccccc2)cc1
active: [7] 617 nM | [9] 2.11 µM | [10] 1.88 µM
inactive: [1] | [2] | [3] | [4] | [5] | [6] | [8]

CC(COc1ccccc1)NC(C)C(O)c1ccc(O)cc1 (stereo not given)
inactive: [1] | [2] | [3] | [4] | [5] | [6] | [9] | [10]
active: [7] 617 nM

CC(C)(C(=O)O)c1ccc(C(O)CCCN2CCC(C(O)(c3ccccc3)c3ccccc3)CC2)cc1 (stereo not given)
inactive: [1] | [2] | [3] | [6] | Papain (Carica papaya)

Cc1cc2nc3c(=O)[nH]c(=O)nc-3n(C[C@H](O)[C@H](O)[C@H](O)CO)c2cc1C
inactive: [1] | [2] | [3] | [11] | [12] | [6] | [8] | [9] | [10]

CO/N=C(\C(=O)N[C@@H]1C(=O)N2C(C(=O)O)=C(CSc3nc(=O)c(O)nn3C)CS[C@H]12)c1csc(N)n1
inactive: [2] | [3] | [4] | [6] | [9] | [10]

Cc1cc(C(C#N)c2ccc(Cl)cc2)c(Cl)cc1NC(=O)c1cc(I)cc(I)c1O (stereo not given)
active: [7] 11000 nM | [8] 21.9 µM
inactive: [3] | [13]

CC1=C(CC(=O)O)c2cc(F)ccc2/C1=C\c1ccc(S(C)(=O)=O)cc1
inactive: [2] | [14] | [15] | [3] | [16] | [4] | [5] | [6] | [7] | Papain (Carica papaya)

CC(C)(C)c1onc(OCP(=O)(O)O)c1CC(N)C(=O)O (stereo not given)
inactive: [14] | [15] | [3] | [16] | [5] | Papain (Carica papaya)

NCCNCCNCCN
inactive: [1] | [2] | [3] | [6] | [8] | [9] | [10]

[Cl][In]([Cl])[Cl]
inactive: [4] | [6] | [7] | [17] | [8]
active: [18] 4.91 µM | [9] 24.3 µM

C[C@@H](O)[C@H](N)C(=O)O
inactive: [1] | [2] | [3] | [6] | [7] | [8] | [9] | [10]
